The values below come from PubChem BioAssay (NCATS).

In experiment [1] the target is Mitogen-activated protein kinase 10 (Mus musculus) (UniProt Q61831). In words: JNK3 AlphaScreen Assay (AID 530; active means well fitted curve in either direction with a large enough effect, not every such curve was filed as active;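 further: kinase came from lysate of stimulated human HepG2 cells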; further: potency means the concentration at half of the fitted maximal effect). The gist of the method: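 Compound titrations were preincubated 15 minutes at room temperature with substrate, antibody and pre-activated JNK3-containing HepG2 lysate. Reactions were started with 10 uM ATP and stopped with EDTA-containing bead buffer for AlphaScreen detection.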
For orientation: Bead proximity is the source of the signal in Alpha formats.

Experiment [2] in a line: Cell Viability - Renal Proximal Tubule (AID 545).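 Further: cells exposed to compound for 40 hours; 0% = DMSO only and -100% = 100 µM tamoxifen; nearly all actives have a fitted effect of over 40% in size.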 The gist of the method: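 Cytotoxicity is scored as a concentration-dependent drop in cellular ATP in primary rat renal proximal tubule cells exposed for 40 hr. AC50 derives from Hill modelling.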
Experiment [3] is described as follows: Cellular Toxicity (caspase-3) HepG2 (AID 654).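 Further: cells exposed to compound for 16 hours before reading; 0% = DMSO alone and 100% = caspase signal from 100 µM tamoxifen.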 The gist of the method:
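HepG2 cells (1500/well) were treated 16 h at 37 °C in complete medium, then caspase 3/7 activity was read by Caspase-Glo luminescence. Data were normalized to DMSO and 100 uM tamoxifen; AC50 came from Hill-equation fits of qHTS concentration-response.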

Experiment [4] can be described thus: Cellular Toxicity (caspase-3) SHSY5Y (AID 657). In outline: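 Cells plated and incubated 5 h at 37 °C, dosed over a concentration range, incubated 16 h, then given Caspase-Glo 3/7 reagent for 1 h at room temperature before luminescence reading. Staurosporine (10 uM) defined full stimulation.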
The nature of experiment [5]: Cellular Toxicity (caspase-3) H-4-II-E (AID 663).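 Further: cells exposed to compound for 16 hr before readout; 0% = DMSO basal and 100% = 100 µM tamoxifen.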 To be noted: Potency: caspase-3 activation. In outline: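 Apoptosis induction is scored as increased luminescence from caspase 3/7 substrate cleavage in rat hepatoma H-4-II-E cells exposed to compound for 16 hr. Activity is scaled between DMSO and 100 uM tamoxifen.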
Experiment [6] can be described thus: Cellular Toxicity (caspase-3) N2a (AID 665).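 Further: compound exposure lasted 16 h at 37 °C before readout.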 The gist of the method:
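Mouse N2a neuroblastoma cells, 1500 per well, treated 16 h at 37 °C in complete medium; caspase-3/7 activity by Caspase-Glo luminescence after 1 h. Normalized to DMSO and 10 uM staurosporine; AC50 from Hill fits.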

Experiment [7] in a line: Cellular Toxicity (caspase-3) Renal Proximal Tubule (AID 667).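 Further: cells exposed to compound for 16 hours at 37 °C before detection; 0% = DMSO basal and 100% = 10 µM staurosporine.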 The gist of the method:
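In qHTS format, rat primary proximal tubule cells seeded at 1000 per well are exposed to compounds for 16 hours at 37 °C. An increase in Caspase-Glo 3/7 luminescence indicates caspase activation.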

Experiment [8] is described as follows: Cell Viability - LYMP2-001 (AID 921). Further: nearly all actives have a fitted effect of over 70% in size. Further: potency means the concentration at half of the fitted maximal effect. In outline:
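qHTS, 1536-well; lymphoblastoid cells, 24 hr compound, 37 C; ATP by CellTiter-Glo, 30 min RT; luminescence; Hill-fit AC50.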

Experiment [9] can be described thus: MultiTox-Fluor Cytotoxicity Assay - LYMP1-003 - Dead Cells (AID 961).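 Further: 0% = DMSO and 100% = tetraoctylammonium bromide; nearly all actives have a fitted effect of over 70% in size.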 The gist of the method:
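Acute toxicity is scored as increased dead-cell protease activity in human lymphoblastoid LYMP1-003 cells after 16 h compound exposure in complete culture medium. Activity is normalized to DMSO basal and 15 uM tetraoctylammonium bromide as full response.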

The nature of experiment [10]: Cell Viability - LYMP2-009 (AID 968). Further: nearly all actives have a fitted effect of over 55% in size. Further: potency means the concentration at half of the fitted maximal effect.
Experiment [11] can be described thus: Cell Viability - LYMP2-021 (AID 974).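 Further: compound exposure lasts 24 hours at 37 °C; nearly all actives have a fitted effect of over 55% in size.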 Further: potency means the concentration at half of the fitted maximal effect. The gist of the method: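 Human lymphoblastoid LYMP2-021 cells, 2500/well in complete medium, treated 24 hours at 37 C. Intracellular ATP by CellTiter-Glo luminescence (30 min, RT); AC50 from Hill fits of concentration-response.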
A short description of experiment [12]: Cell Viability - LYMP2-006 (AID 978). Further: nearly all actives have a fitted effect of over 60% in size. Further: potency means the concentration at half of the fitted maximal effect. The gist of the method:
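Concentration-dependent loss of intracellular ATP in a human lymphoblastoid line after 24 hr treatment at 37 C was measured by CellTiter-Glo luminescence, with AC50 values obtained from standard Hill-equation modelling.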

Experiment [13] is described as follows: Cell Viability - LYMP2-018 (AID 985).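 Further: compound exposure lasted 24 hr at 37 °C; nearly all actives have a fitted effect of over 50% in size.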 Further: potency means the concentration at half of the fitted maximal effect. The gist of the method:
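Human lymphoblastoid LYMP2-018 cells, 2500/well, settled 5 hr at 37 C then exposed to compound 24 hr at 37 C; intracellular ATP measured by CellTiter-Glo luminescence. AC50 from Hill-equation concentration-response fits.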

The nature of experiment [14]: Cell Viability - LYMP1-002 - Assay at 24 hr (AID 993). Further: on the % scale 0 is the no-effect control and ±100 the full control effect. The gist of the method:
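Human lymphoblastoid LYMP1-002 cells (2500/well) treated 24 h at 37 °C; viability as intracellular ATP by CellTiter-Glo luminescence. Tetraoctylammonium bromide as positive control; AC50 from Hill-equation fits of qHTS concentration-response.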

Experiment [15] is described as follows: qHTS assay for environmental chemicals that activate the Aryl hydrocarbon Receptor (AhR) signaling pathway (AID 651777). Further: nearly all actives have a fitted effect of over 15% in size. Further: potency means the concentration at half of the fitted maximal effect. On activation: % of control where 0% means no effect. To be noted: 1A2-DRE human hepatoma cells, luciferase, 24 h; activation: hits give high values. In outline: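 Human hepatoma 1A2-DRE cells, stably carrying a dioxin response element and CYP1A2 promoter driving luciferase, were exposed to compounds for 24 hr at 37 C and 5% CO2. Luciferase signal was then read after 30 min One-Glo at room temperature.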
In general terms: qHTS replaces the single test concentration by a dilution series.

Experiment [16] is described as follows: qHTS assay for small molecule activators of the human pregnane X receptor (PXR) signaling pathway (AID 720659; call rule not given here; further: 0% is about no effect).
Experiment [17] can be described thus: Cell Viability - LYMP1-003 - Assay at 24 hr (AID 963).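 Further: plate controls were DMSO only for no effect and tetraoctylammonium bromide positive control for full effect.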 The gist of the method:
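Human lymphoblastoid LYMP1-003 cells, 2500/well, treated 24 h at 37 C in complete medium. Viability read as intracellular ATP by CellTiter-Glo luminescence after 30 min at room temperature; AC50 from Hill-equation fits of qHTS concentration-response.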

The nature of experiment [18]: Cell Viability - LYMP1-003 - Assay at 40 hr (AID 964). Further: nearly all actives have a fitted effect of over 60% in size. Further: potency means the concentration at half of the fitted maximal effect. The gist of the method:
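LYMP1-003 human lymphoblastoid cells, 2500/well, preincubated 5 h at 37 C, then treated with compound for 40 h at 37 C. Intracellular ATP read by CellTiter-Glo luminescence after 30 min at room temperature; AC50 from Hill-equation fits.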

Experiment [19] is described as follows: Cell Viability - LYMP2-008 (AID 980). Further: nearly all actives have a fitted effect of over 60% in size. Further: potency means the concentration at half of the fitted maximal effect. The gist of the method: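 LYMP2-008 lymphoblastoid cells (2500/well) plated 5 h, then treated 24 h at 37 C in complete medium. Viability read as intracellular ATP by CellTiter-Glo luminescence after 30 min at room temperature; AC50 from Hill fits.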
The nature of experiment [20]: Cell Viability - MRC5 (AID 434; calls by dose curve;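 further: potency means the concentration at half of the fitted maximal effect; cells exposed to compound for 40 hours at 37 °C; potency reflects cytotoxicity seen as loss of intracellular ATP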). To be noted: MRC5 lung fibroblast viability, qHTS. In outline: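 qHTS cytotoxicity in human lung fibroblast MRC5 cells; 40 hr treatment, 37 °C; cellular ATP by luciferase luminescence; DMSO = 0%, 100 uM tamoxifen = 100% inhibition; Hill-fit AC50.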

Where “and” joins values, the source holds several entries; their conditions need not be identical. Equal entries are not always repeated. A number with no mark means an inactive call. Results filed as inconclusive are left out. Calls of active or inactive are those of the source. Unless noted, the call rests on the fitted dose curve; in most records, active means well fitted curve in the direction sought with a large enough effect; inconclusive means small, poorly fitted or top-dose-only effect, or another doubt; inactive means no such curve, though single readings can be large; an effect the other way counts as inactive or inconclusive. A value given as a limit tells only on which side of the number the result lay.

Consider `ClC=CCl`, for which the Potency result in experiment [1], in experiment [5], in experiment [8], in experiment [9], in experiment [10] and in experiment [11] was “inactive” each time. Besides, the Potency entry in experiment [12], in experiment [13] and in [14] was “inactive” in each case. Further, the outcome in [2], in experiment [3], in [4], in experiment [6], in experiment [7] and in experiment [16] was inactive. Also, the activation in [15] was 0.329%.
For the compound `C=C(C)CCl`, the Potency entry in [1], in experiment [5], in [8], in [9], in [18] and in [10] was “inactive” throughout. The Potency entry in experiment [11], in experiment [19], in experiment [13] and in [14] was “inactive” each time. The compound was called inactive in [2], in experiment [3], in experiment [4], in experiment [7], in experiment [17] and in [16]. Also, the activation in [15] is -0.792%.
As for `Oc1c(Cl)c(Cl)cc(Cl)c1Cl`, in experiment [20], the Potency is above 92 µM. The Potency entry in experiment [1], in experiment [5], in experiment [8], in [9], in experiment [10] and in experiment [11] was “inactive” each time. The Potency result in [12], in [19], in [13] and in experiment [14] was “inactive” throughout. Further, the result in experiment [3], in [4], in experiment [6], in experiment [7], in [17] and in [16] was inactive. Moreover, in experiment [15], the activation was 0.522%.
Consider `Cc1ccc2c(c1N)C(=O)c1ccccc1C2=O`, for which the Potency in [20] is above 92 µM; in [1], 3.98 µM (active); in experiment [15], 28.2 µM (active). Further, the outcome in experiment [2], in experiment [3], in experiment [4], in experiment [7] and in [17] was inactive. Also, the Potency result in [5], in [8], in experiment [9], in experiment [18], in [10] and in experiment [11] was “inactive” each time. The Potency result in experiment [12], in experiment [13] and in experiment [14] was “inactive” throughout.
For `CSSC`, the Potency in experiment [20] is above 92 µM. In addition, the Potency result in [1], in [5], in experiment [9], in experiment [18], in experiment [10] and in [11] was “inactive” throughout. The Potency result in experiment [12], in experiment [19], in [13] and in experiment [14] was “inactive” in each case. Also, the compound was called inactive in experiment [2], in [3], in experiment [6], in experiment [7], in experiment [17] and in experiment [16].
Take `O=Cc1ccc2c(c1)OCO2`: the Potency in [20] is above 92 µM. For the same compound, the Potency result in [1], in experiment [5], in [9], in [18], in [10] and in experiment [11] was “inactive” throughout. For the same compound, the Potency result in experiment [12], in [19], in [13] and in experiment [14] was “inactive” throughout. Besides, the compound was classed as inactive in experiment [2], in experiment [3], in [4], in experiment [6], in experiment [7] and in experiment [17]. Moreover, the compound was classed as inactive in [16]. Further, in [15], the activation was -0.902%.
With `CN(C)c1ccc(N)cc1`, the result in experiment [3], in experiment [4], in [6] and in [7] was inactive. Further, the Potency in experiment [8] is 50.1 µM (active); in [18], 39.8 µM (active); in experiment [10] it was 50.1 µM (active); in experiment [11], 63.1 µM (active); in experiment [12] it was 50.1 µM (active); in experiment [19], 50.1 µM (active). In addition, the Potency is 63.1 µM (active) in [13] and 44.7 µM (active) in experiment [15].
For the compound `S=C1NCCN1`, the Potency in experiment [20] is above 92 µM. The Potency entry in experiment [1], in experiment [5], in experiment [9], in experiment [18], in [11] and in [19] was “inactive” in each case. For the same compound, in [13], the Potency result is “inactive”. Besides, the outcome in experiment [2], in experiment [3], in experiment [4], in [6], in experiment [7] and in experiment [17] was inactive. Also, the outcome in experiment [16] was inactive. Also, in [15], the activation is 4.55% and -3.06%.
